The source made the active and inactive calls. Rule for the calls: active = hit-call score of the fitted dose curve at least 0.9, where 1 is the maximum; inactive = score below 0.9.
Assays:
[1] = ATG_ISRE_CIS: Attagene CIS-FACTORIAL HepG2 Assay for human Interferon Regulatory Factor 1 (IRF1) binding to an Interferon-Stimulated Response Element (ISRE) (AID 2282948); details: HepG2 ISRE cis-reporter (Attagene), mRNA transcription readout; actives raise or lower the signal
How it was run: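 Read-out: fluorescent RT-PCR products resolved by capillary electrophoresis, reporting endogenous transcription factor activity via ISRE-driven reporter mRNA in transfected HepG2 cells dosed for 24 h; gain or loss fitted relative to DMSO.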

[2] = ATG_M_32_CIS: Attagene CIS-FACTORIAL HepG2 Assay for M32 Transcription Factor (Internal Marker) (AID 2282949); details: HepG2 Attagene cis-factorial M32 reporter, mRNA; actives raise or lower the signal;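 note: background control marker of the multiplexed CIS panel rather than a real target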
How it was run: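 HepG2 transfectants (cis-regulated reporter transcription units) dosed 24 h. Reporter mRNA by RT-PCR plus CE, analysed as gain or loss relative to DMSO.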

[3] = ATG_M_06_CIS: Attagene CIS-FACTORIAL HepG2 Assay for M06 Transcription Factor (Internal Marker) (AID 2282950); details: HepG2 Attagene CIS-FACTORIAL M06 internal marker reporter; actives raise or lower the signal
How it was run: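 Serves as a background control readout. Transfected HepG2 exposed to compounds for 24 h, then reporter transcripts quantified by fluorescent RT-PCR and capillary electrophoresis. Both directions fitted against DMSO baseline.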

[4] = molecular target: Hypoxia-inducible factor 1-alpha (Homo sapiens) (UniProt Q16665); assay: ATG_HIF1a_CIS: Attagene CIS-FACTORIAL HepG2 Assay for human Hypoxia Inducible Factor 1 (HIF1A) (AID 2282951); details: HepG2 Attagene cis-factorial HIF1a reporter transcription; actives raise or lower the signal
Hypoxia-inducible factor 1-alpha (Homo sapiens), sequence (Q16665 whole entry, looked up): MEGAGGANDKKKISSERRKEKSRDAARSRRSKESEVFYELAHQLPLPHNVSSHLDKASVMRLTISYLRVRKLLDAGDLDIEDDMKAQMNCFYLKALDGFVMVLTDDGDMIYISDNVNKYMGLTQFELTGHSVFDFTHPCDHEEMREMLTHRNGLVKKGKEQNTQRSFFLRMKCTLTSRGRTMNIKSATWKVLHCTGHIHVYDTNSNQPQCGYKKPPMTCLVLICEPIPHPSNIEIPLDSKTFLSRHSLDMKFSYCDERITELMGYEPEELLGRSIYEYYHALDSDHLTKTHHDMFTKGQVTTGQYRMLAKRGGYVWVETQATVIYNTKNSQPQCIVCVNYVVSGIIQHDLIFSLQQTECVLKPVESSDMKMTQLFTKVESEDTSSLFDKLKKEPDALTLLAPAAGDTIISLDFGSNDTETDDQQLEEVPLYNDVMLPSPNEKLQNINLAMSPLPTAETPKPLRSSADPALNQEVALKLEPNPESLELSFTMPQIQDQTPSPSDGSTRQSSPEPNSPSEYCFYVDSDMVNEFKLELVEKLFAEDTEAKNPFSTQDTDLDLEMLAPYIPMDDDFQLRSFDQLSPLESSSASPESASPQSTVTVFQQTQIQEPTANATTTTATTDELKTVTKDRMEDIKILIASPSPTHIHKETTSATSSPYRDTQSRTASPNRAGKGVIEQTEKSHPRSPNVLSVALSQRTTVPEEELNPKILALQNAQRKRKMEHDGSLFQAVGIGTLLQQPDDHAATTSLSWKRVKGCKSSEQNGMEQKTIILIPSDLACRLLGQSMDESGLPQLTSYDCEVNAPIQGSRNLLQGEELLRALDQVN
How it was run: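 Activity is fitted in both directions relative to DMSO. Reporter transcripts are read by RT-PCR, fluorescent primer extension and capillary electrophoresis after 24 h chemical treatment. The cells are HepG2 carrying transiently transfected cis-element-driven reporter units responding to endogenous factors.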

[5] = molecular target: Hepatocyte nuclear factor 6 (Homo sapiens) (UniProt Q9UBC0); assay: ATG_HNF6_CIS: Attagene CIS-FACTORIAL HepG2 Assay for human Hepatocyte Nuclear Factor 6 (HNF6) (AID 2282952); details: HepG2 Attagene cis-factorial HNF6 reporter transcription; actives raise or lower the signal
Hepatocyte nuclear factor 6 (Homo sapiens), sequence (Q9UBC0 whole entry, looked up, the tested form may be a part): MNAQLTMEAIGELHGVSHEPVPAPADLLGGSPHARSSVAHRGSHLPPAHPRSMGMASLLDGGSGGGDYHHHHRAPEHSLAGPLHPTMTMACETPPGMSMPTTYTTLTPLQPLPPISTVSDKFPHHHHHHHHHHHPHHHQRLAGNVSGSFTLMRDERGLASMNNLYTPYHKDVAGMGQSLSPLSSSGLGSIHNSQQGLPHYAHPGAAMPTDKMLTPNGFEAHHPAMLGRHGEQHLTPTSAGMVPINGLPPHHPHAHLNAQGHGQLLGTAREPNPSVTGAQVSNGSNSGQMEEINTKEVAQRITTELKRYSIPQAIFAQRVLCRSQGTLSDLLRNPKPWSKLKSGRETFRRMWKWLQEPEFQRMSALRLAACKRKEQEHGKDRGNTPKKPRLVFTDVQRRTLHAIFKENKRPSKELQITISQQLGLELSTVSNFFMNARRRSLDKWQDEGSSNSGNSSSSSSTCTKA
How it was run: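 Readout: fluorescent reporter-transcript fragments resolved by capillary electrophoresis after RT-PCR, reflecting endogenous factor activity in transfected HepG2. Exposure 24 h. Gain or loss of signal fitted bidirectionally against DMSO.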

[6] = molecular target: Heat shock factor protein 1 (Homo sapiens) (UniProt Q00613); assay: ATG_HSE_CIS: Attagene CIS-FACTORIAL HepG2 Assay for human Heat Shock Transcription Factor 1 (HSE) (AID 2282953); details: HepG2 HSE cis-reporter, Attagene RNA transcription; actives raise or lower the signal
Heat shock factor protein 1 (Homo sapiens), sequence (Q00613 whole entry, looked up): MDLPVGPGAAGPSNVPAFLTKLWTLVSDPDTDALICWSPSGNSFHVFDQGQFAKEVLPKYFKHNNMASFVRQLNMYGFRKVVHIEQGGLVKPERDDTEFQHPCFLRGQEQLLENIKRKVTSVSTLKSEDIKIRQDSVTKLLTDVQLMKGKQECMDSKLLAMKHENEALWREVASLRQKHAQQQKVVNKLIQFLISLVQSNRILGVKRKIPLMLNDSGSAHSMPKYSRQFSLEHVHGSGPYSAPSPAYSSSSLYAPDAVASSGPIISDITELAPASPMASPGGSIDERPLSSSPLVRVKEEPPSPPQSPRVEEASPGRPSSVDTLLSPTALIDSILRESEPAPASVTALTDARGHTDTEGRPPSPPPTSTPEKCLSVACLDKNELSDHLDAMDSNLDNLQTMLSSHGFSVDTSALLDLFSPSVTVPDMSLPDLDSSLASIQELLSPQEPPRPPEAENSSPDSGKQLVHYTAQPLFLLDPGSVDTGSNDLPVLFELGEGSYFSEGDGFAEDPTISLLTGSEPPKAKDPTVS
How it was run: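 Endogenous transcription factor activity in transiently transfected HepG2, read as reporter mRNA by RT-PCR with fluorescent capillary electrophoresis after 24 h. Gain or loss of signal fitted versus DMSO baseline.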

[7] = ATG_MRE_CIS: Attagene CIS-FACTORIAL HepG2 Assay for human Metal Responsive Element (MRE) (AID 2282954); details: HepG2 MRE cis-reporter transcription, Attagene multiplex; actives raise or lower the signal
How it was run: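 Measured here is mRNA induction from an MRE cis-element reporter in HepG2 after 24 h, quantified by fluorescence of labelled RT-PCR products on capillary electrophoresis; gain- and loss-of-signal fits use DMSO as baseline.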

[8] = ATG_PBREM_CIS: Attagene CIS-FACTORIAL HepG2 Assay for human Phenobarbital-responsive Enhancer Module (PBREM) (AID 2282955); details: HepG2 PBREM cis-reporter, Attagene multiplexed transcription; actives raise or lower the signal
How it was run: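 Endogenous transcription factor activity was read from reporter transcripts in transiently transfected human HepG2 liver cells after 24 h dosing. RT-PCR products were fluorescently labelled, HpaI-cut and sized by capillary electrophoresis; activity fitted bidirectionally against DMSO baseline.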

[9] = molecular target: Paired box protein Pax-6 (Homo sapiens) (UniProt P26367); assay: ATG_Pax6_CIS: Attagene CIS-FACTORIAL HepG2 Assay for human Paired Box 6 (PAX6) (AID 2282956); details: HepG2 CIS-FACTORIAL PAX6 reporter transcription, RNA readout; actives raise or lower the signal
Paired box protein Pax-6 (Homo sapiens), sequence (P26367 whole entry, looked up): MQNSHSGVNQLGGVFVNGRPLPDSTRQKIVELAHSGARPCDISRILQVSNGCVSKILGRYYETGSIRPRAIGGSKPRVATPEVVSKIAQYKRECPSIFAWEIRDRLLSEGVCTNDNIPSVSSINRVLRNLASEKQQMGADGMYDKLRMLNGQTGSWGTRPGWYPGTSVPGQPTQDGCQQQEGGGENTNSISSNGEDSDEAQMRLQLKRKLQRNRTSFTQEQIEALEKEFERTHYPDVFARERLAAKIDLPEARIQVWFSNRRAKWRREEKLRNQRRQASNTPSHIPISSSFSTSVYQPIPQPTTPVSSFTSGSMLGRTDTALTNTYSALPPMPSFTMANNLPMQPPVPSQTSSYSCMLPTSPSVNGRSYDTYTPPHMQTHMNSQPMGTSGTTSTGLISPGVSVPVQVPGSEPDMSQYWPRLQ
How it was run: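 Readout: reporter transcript fluorescence after RT-PCR and capillary electrophoresis. Cells: HepG2, transiently transfected with cis-regulated MRTUs. Exposure 24 h. Gain or loss of signal fitted bidirectionally relative to DMSO.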

[10] = ATG_PXRE_CIS: Attagene CIS-FACTORIAL HepG2 Assay for human Pregnane X Receptor Element (PXRE) (AID 2282957); details: HepG2 Attagene CIS-FACTORIAL PXRE reporter, mRNA; actives raise or lower the signal
How it was run: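 Read-out: fluorescence of reporter-specific RT-PCR products resolved by capillary electrophoresis, fitted bidirectionally relative to DMSO. Human HepG2 liver cells carried transfected cis-promoter reporter units and were exposed to chemicals for 24 h.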

[11] = ATG_PPRE_CIS: Attagene CIS-FACTORIAL HepG2 Assay for human Peroxisome Proliferator-activated Response Element (PPRE) (AID 2282958); details: HepG2 PPRE cis-element reporter, Attagene transcription factor profiling; actives raise or lower the signal
How it was run: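 Endogenous PPRE-driven transcription is measured in HepG2 cells carrying transfected multi-reporter constructs. Reporter transcripts are quantified by RT-PCR, HpaI digestion and capillary electrophoresis 24 h after dosing. DMSO baseline, bidirectional fit.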

[12] = ATG_RORE_CIS: Attagene CIS-FACTORIAL HepG2 Assay for human RAR-related Orphan Receptor Element (RORE) (AID 2282959); details: HepG2 Attagene cis-factorial RORE reporter, mRNA; actives raise or lower the signal
How it was run: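 RORE reporter transcripts reflecting endogenous factor activity were read after 24 h compound exposure of transfected HepG2 cells, using reverse transcription, PCR, fluorescent labelling and capillary electrophoresis sizing. Gain or loss fitted against DMSO.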

[13] = ATG_Sox_CIS: Attagene CIS-FACTORIAL HepG2 Assay for human SRY-box transcription factor (SOX) (AID 2282960); details: HepG2 Attagene cis-factorial SOX reporter, mRNA; actives raise or lower the signal
How it was run: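 Reporter transcripts, measured by RT-PCR and capillary electrophoresis of labelled fragments, report endogenous SOX transcription factor activity. Transiently transfected human HepG2 cells receive chemical for 24 h; changes in either direction are fitted relative to DMSO.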

[14] = molecular target: Transcription factor Sp1 (Homo sapiens) (UniProt P08047); assay: ATG_Sp1_CIS: Attagene CIS-FACTORIAL HepG2 Assay for human Specificity Protein 1 (Sp1) (AID 2282961); details: HepG2 Sp1 cis-reporter transcription, actives raise or lower the signal
Transcription factor Sp1 (Homo sapiens), sequence (P08047 whole entry, looked up): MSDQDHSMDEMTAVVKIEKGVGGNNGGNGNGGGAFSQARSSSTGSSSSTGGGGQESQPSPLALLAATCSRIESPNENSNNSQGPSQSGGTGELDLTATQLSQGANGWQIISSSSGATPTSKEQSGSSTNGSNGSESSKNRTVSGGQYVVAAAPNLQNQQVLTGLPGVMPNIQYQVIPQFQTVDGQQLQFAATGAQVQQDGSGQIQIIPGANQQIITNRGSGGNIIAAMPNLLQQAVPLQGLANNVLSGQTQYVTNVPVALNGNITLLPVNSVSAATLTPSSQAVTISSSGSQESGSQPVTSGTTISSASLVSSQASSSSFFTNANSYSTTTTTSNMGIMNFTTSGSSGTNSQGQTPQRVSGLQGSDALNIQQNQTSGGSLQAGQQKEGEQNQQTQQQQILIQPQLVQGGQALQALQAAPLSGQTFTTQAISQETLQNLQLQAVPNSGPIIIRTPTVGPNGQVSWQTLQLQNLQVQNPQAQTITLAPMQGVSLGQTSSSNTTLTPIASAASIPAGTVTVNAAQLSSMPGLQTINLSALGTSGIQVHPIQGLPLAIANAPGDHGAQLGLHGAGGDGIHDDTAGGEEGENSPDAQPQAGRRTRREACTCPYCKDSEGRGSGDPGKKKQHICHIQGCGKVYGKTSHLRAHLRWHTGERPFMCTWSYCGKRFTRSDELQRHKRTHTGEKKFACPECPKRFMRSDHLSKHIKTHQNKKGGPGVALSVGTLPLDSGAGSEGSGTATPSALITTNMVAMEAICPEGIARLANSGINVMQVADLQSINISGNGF
How it was run: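 Read-out is reporter transcript level, measured by RT-PCR and fluorescent capillary electrophoresis after 24 h chemical treatment. System: transiently transfected HepG2 cells reporting endogenous transcription factor activity; gain or loss fitted against DMSO baseline.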

[15] = ATG_SREBP_CIS: Attagene CIS-FACTORIAL HepG2 Assay for human Sterol Regulatory Element Binding (SREBP) (AID 2282962); details: HepG2 Attagene cis-factorial SREBP reporter, mRNA; actives raise or lower the signal
How it was run: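 Readout: fluorescent reporter-transcript peaks resolved by capillary electrophoresis after RT-PCR. Cells were human HepG2 carrying transfected cis-promoter reporter constructs, dosed for 24 h. Gain or loss of signal was fitted against DMSO controls.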

[16] = molecular target: Signal transducer and activator of transcription 3 (Homo sapiens) (UniProt P40763); assay: ATG_STAT3_CIS: Attagene CIS-FACTORIAL HepG2 Assay for human Signal Transducer and Activator of Transcription 3 (STAT3) (AID 2282963); details: HepG2, Attagene cis-factorial STAT3 reporter transcription; actives raise or lower the signal
Signal transducer and activator of transcription 3 (Homo sapiens), sequence (P40763 whole entry, looked up, the tested form may be a part): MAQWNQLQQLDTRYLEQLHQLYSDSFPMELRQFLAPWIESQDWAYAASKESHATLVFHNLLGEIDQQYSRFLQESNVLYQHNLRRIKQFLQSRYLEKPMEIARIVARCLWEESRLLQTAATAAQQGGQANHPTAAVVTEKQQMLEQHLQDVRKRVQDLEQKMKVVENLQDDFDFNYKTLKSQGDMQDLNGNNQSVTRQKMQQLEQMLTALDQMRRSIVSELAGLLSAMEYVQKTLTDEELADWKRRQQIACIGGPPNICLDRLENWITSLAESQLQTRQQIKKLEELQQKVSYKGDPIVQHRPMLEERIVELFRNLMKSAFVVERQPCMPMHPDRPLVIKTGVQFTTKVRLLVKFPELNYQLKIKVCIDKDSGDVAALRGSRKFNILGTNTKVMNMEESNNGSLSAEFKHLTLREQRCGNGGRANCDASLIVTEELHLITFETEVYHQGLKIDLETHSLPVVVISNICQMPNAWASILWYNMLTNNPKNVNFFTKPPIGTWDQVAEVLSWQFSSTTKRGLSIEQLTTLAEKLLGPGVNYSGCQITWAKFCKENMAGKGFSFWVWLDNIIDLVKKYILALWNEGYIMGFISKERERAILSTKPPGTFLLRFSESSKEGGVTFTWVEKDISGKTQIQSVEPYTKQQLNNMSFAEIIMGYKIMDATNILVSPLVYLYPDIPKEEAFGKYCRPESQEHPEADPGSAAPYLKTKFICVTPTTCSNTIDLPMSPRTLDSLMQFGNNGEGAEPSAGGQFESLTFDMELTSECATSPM
How it was run: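 Fluorescence intensity of 6-FAM-labelled reporter fragments, separated by capillary electrophoresis after RT-PCR, gave the signal. Cells were HepG2 transfected with cis-element reporter units and treated 24 h; fitting was bidirectional relative to DMSO.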

[17] = ATG_TA_CIS: Attagene CIS-FACTORIAL HepG2 Assay for human TA Basal Promoter (AID 2282964); details: HepG2 Attagene CIS-factorial TA basal promoter reporter; actives raise or lower the signal
How it was run: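 Background-control readout: TA basal promoter reporter mRNA, fitted in both directions relative to DMSO. Measured by RT-PCR and capillary electrophoresis 24 hours after treating HepG2 human liver cells transiently carrying multiplexed cis-regulated reporter constructs.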

[18] = ATG_TCF_b_cat_CIS: Attagene CIS-FACTORIAL HepG2 Assay for human T-Cell-Factor with beta-catenin (TCF/b-cat) (AID 2282965); details: HepG2 TCF/beta-catenin cis-reporter transcription, actives raise or lower the signal
How it was run: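 Cells of the HepG2 line carry transiently transfected reporter units whose promoters respond to endogenous factors. Twenty-four hours post-dosing, reporter mRNA induction is measured by fluorescent RT-PCR and capillary electrophoresis, with DMSO as baseline.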

[19] = ATG_GRE_CIS: Attagene CIS-FACTORIAL HepG2 Assay for human Glucocorticoid Response Elements (GRE) (AID 2282947); details: HepG2 GRE cis-reporter, Attagene multiplex mRNA; actives raise or lower the signal
How it was run: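 Fluorescence intensity of reporter-specific cDNA fragments, separated by capillary electrophoresis, provides the signal. Constructs carry cis-regulating promoters in transiently transfected HepG2 liver cells; 24 h incubation; fitting is bidirectional against DMSO.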

Measured: AC50

CC(=O)Nc1ccc2c(c1)Cc1cc(NC(C)=O)ccc1-2
not listed: [19]
inactive: all other assays above

O=c1[nH]c(=O)c2[nH]c(=O)[nH]c2[nH]1
not listed: [1] | [2] | [7] | [8]
inactive: all other assays above

CCCCCCCCCCOC(C)=O
not listed: [1] | [2]
inactive: all other assays above

CCCc1ccc(OC)cc1
not listed: [1] | [5] | [8] | [10]
inactive: all other assays above

C=CC(C)(C)C
not listed: [1] | [2]
inactive: all other assays above

CCN(CC#N)c1cccc(C)c1
active: [10] 45.3 µM
not listed: [13] | [19]
inactive: all other assays above

CCOC(=O)Cc1cccc2ccccc12
active: [10] 71.7 µM
not listed: [1] | [6] | [11] | [12]
inactive: all other assays above

S=C(NC1CCCCC1)NC1CCCCC1
active: [10] 4.14 µM
not listed: [2] | [6]
inactive: all other assays above

c1ccc(-c2ccccn2)nc1
not listed: [1] | [4] | [8]
inactive: all other assays above

CCC(C)(C)C1CCCCC1OC(C)=O (stereo unspecified)
active: [10] 27.2 µM
not listed: [14] | [19]
inactive: all other assays above

c1ccc(CNCc2ccccc2)cc1
active: [10] 36 µM
not listed: [1]
inactive: all other assays above

Cc1c(C)c([N+](=O)[O-])c(C(C)(C)C)c([N+](=O)[O-])c1C
active: [10] 1.93 µM
not listed: [17] | [18] | [19]
inactive: all other assays above

C=CC(=O)NC(C)(C)CS(=O)(=O)O
not listed: [14] | [19]
inactive: all other assays above

CC(=O)NS(=O)(=O)c1ccc(N)cc1
not listed: [2] | [4] | [11]
inactive: all other assays above

COc1ccc(-c2coc3cc(O)ccc3c2=O)cc1
not listed: [2] | [6] | [8] | [10] | [12]
inactive: all other assays above

O=c1cc(-c2ccccc2)oc2ccccc12
active: [6] 178 µM | [7] 124 µM | [8] 99.5 µM | [9] 99.5 µM | [11] 4.81 µM | [17] 99.5 µM | [18] 25.2 µM
not listed: [1] | [10] | [12]
inactive: all other assays above
